The panel holds about 83,000 compounds, 20% with a hit somewhere; the sample as a whole holds those more often.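 Testing used 96-well plates and a 48-hour single-concentration exposure. Example: -40 means 40% of the starting cells died.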 Activity calls are given as the source filed them.

The test system of this test is SK-OV-3 ovarian. Kind of test: NCI-60 one-dose screen, 48 h (100 = growth as untreated, 0 = no growth, -100 = all killed). The settings on record: 10 µM. As to the method:
Growth inhibition of the SK-OV-3 human tumor cell line is measured as a screen for anti-cancer activity. Cells are grown in 96 well plates and exposed to the test compound for 48 hours. Compounds are tested at a single concentration, which is 10^-5 M for most compounds. The reported endpoint is percent growth (GI% or GIPRCNT), where numbers from 0 - 100% represent growth inhibition, and numbers from -100% - 0 represent cell death. For example, a value of 40 represents 60% growth inhibition. A value of 0 means no net growth occurred over the course of the experiment. A value of -40 indicates 40% of cells at the beginning of the experiment died by the end of the experiment. A value of -100 means all cells are dead at the end of the experiment.
NCI-60 Human Tumor Cell Lines Screen was performed using the standard one-dose NCI protocol, which is described in more detail at https://dtp.cancer.gov/discovery_development/nci-60/default.htm.
Compounds with GIPRCNT values below 10 were considered active. Activity score was based on GIPRCNT using the following formula: […]
Score is 0 for GIPRCNT values of 100 or above, 50 for GIPRCNT values of 0, and 100 for GIPRCNT values of -100.
In the case of `CCCCCCCCCCN=C(c1ccc(N(C)C)cc1)c1ccc(N(C)C)cc1`, the growth was 16.6% (inactive). As for `COC(=O)[C@]12CC[C@@H](C)[C@H](C)[C@@H]1C1=CC[C@@H]3[C@@]4(C)C/C(=N\O)[C@H](O)[C@@]5(C)COC(=C45)C[C@@]3(C)[C@]1(C)CC2`, the growth was -91.9% (active). Consider `N=C(N)c1ccc(-c2ccc(-c3ccccc3)s2)cc1F`, for which the growth was -92.4% (active). Consider `CC1(C)CC(=O)c2c(nc3ccc(Cl)cc3c2-c2ccccc2)C1`, for which the growth was 94.3% (inactive). Take `COc1ccc2c(=O)cc(C(Cl)(Cl)Cl)oc2c1`: the growth was 9.34% (active).

As to `COc1cc(OC)cc(-c2ccc(-c3ccc(C(=N)N)cn3)o2)c1`, the growth is 31.2% (inactive).

As to `Cc1cc(C)c2nc(C)c(C)[n+]([O-])c2c1`, the growth is 85.4% (inactive).

Consider `Cc1ccc(Cl)cc1Nc1nc(C(F)(F)F)ccc1C(=O)N/N=C/c1c(Cl)cccc1Cl`, for which the growth was -8.46% (active). Turning to `COc1ccc(Cn2cc3c(c2-c2ccccc2)CC(C)(C)c2cnoc2-3)cc1`, the growth is 20% (inactive). Consider `COc1ccc2nc(/C=C/c3ccc(N(C)C)cc3)sc2c1`, for which the growth was 197% (inactive). As to `Cc1nc2ccc(-n3c(-c4ccc(Cl)cc4)nc4ccccc4c3=O)cc2n1Cc1ccccc1`, the growth was 87.3% (inactive). On to `COc1ccc(C(=O)/C=C/c2cc(-c3ccc4c(c3)OCO4)n[nH]2)cc1OC`, for which the growth is 93.3% (inactive). For the compound `COc1cc(C(=O)n2nc(N)c3c(C)cc(C)nc32)cc(OC)c1OC`, the growth is 92.3% (inactive). For the compound `COc1cc(-c2nc3ccc(C)cc3[nH]2)ccc1OCC(=O)N=Nc1c(O)[nH]c2ccccc12`, the growth is -3.57% (active). Turning to `CCCCCCCC/C=C/CCCCCCCCC1=NCCN1CCO`, the growth was 97.8% (inactive). Take `COc1cc(-c2nc3ccccc3[nH]2)ccc1OCC(=O)N=Nc1c(O)[nH]c2ccccc12`: the growth is 101% (inactive). For the compound `CN(C)CCCN1c2ccccc2Sc2ccc(C(F)(F)F)cc21`, the growth is 20.2% (inactive). As for `CC(=O)Nc1ccc2c(c1)C(N1CC3CCC(CC3)C1)c1ccccc1-2` (stereo not given), the figure is 91.4% (inactive); as for `O=C(Nc1cccc(Cl)c1)Nc1cc2ncncc2cc1OCc1cccc(F)c1`, 28.1% (inactive). On to `CCCn1c(=O)c2c(nc(-c3cccc(OCCCCl)c3)n2C)n(CCC)c1=O`, for which the growth was 7.41% (active). Consider `CCc1ccc(Nc2cc(C)nc3nc(C)nn23)cc1`, for which the growth is 38.3% (inactive). As for `O=C(O)CN1C(=O)C=CC1=O`, the figure is 105% (inactive). For the compound `COC(=O)c1c(C)nc(Nc2nc3ccccc3s2)nc1-c1ccc(Cl)cc1Cl`, the growth is 102% (inactive). For the compound `Cc1cc(C(C)(C)CC(C)(C)C)ccc1OCCOCC[N+](C)(C)Cc1ccccc1`, the growth was 11% (inactive). With `NC1CCC(Nc2nc(NCc3ccc(-c4cccs4)nc3)c3ncn(C4CCCC4)c3n2)CC1` (stereo not given), the growth was 4.04% (active). As for `CCN1CCN(c2nc(NNC(=O)c3cccc(OC)c3)nc(N3CCN(C(c4ccccc4)c4ccccc4)CC3)n2)CC1`, the figure is 76.1% (inactive); as for `FC(F)(F)c1ccc(-c2cnc(Br)nc2NC2CCCCCC2)cc1`, 71.6% (inactive); as for `O=C(O)c1cc(C(F)(F)F)cc(C(F)(F)F)c1`, 112% (inactive). For the compound `CCOC(=O)CSC(=S)SCC(=O)OCC`, the growth is 98.2% (inactive). Consider `Cc1ccc(-n2nnc3c(sc4ccccc43)c2=O)cc1`, for which the growth is 9.88% (active). On to `CCc1ccc(-c2nnc(COc3ccc(-c4nc5ccccc5[nH]4)cc3OC)o2)cc1`, for which the growth is 100% (inactive). As for `FC(F)(F)c1ccc(-c2cnc(Cl)nc2NCc2cc(C(F)(F)F)cc(C(F)(F)F)c2)cc1`, the figure is 43.4% (inactive); as for `COc1ccc2nc(C)cc(Nc3ccc(Cl)cc3)c2c1`, 105% (inactive). In the case of `COc1ccc(-n2nnc3c(sc4ccccc43)c2=O)cc1`, the growth is -15.6% (active).

Turning to `O=C(OCc1ncc(-c2ccc(C(F)(F)F)cc2)c(NC2CCCCCC2)n1)c1c(F)c(F)c(F)c(F)c1F`, the growth is 91.8% (inactive).

Turning to `O=C(OCC1OC(n2cc(C(F)(F)F)c(=O)[nH]c2=O)CC1OC(=O)c1ccc([N+](=O)[O-])cc1)c1ccc([N+](=O)[O-])cc1` (stereo not given), the growth was 63.1% (inactive).

Consider `Cc1cc(C)c(/C=C2\C(=O)Nc3ccc(NC(=O)CCCCCCC(=O)NO)cc32)[nH]1`, for which the growth is 31.3% (inactive).

With `COc1ccc(/C(=C/c2cc(OC)c(OC)cc2[N+](=O)[O-])C(=O)O)cc1`, the growth is 99.9% (inactive). On to `O=c1cc(CSc2nnc(-c3ccccc3)n2-c2ccc(F)cc2)c2ccc3ccccc3c2o1`, for which the growth was 99.7% (inactive). Take `CCOC(=O)c1cc2c(n1Cc1cccc(OC)c1)-c1oncc1CC2`: the growth was 29.7% (inactive).
